Outcome and AC50 data for five compounds are collected here from PubChem BioAssay (EPA / NIEHS).

Assay [1] can be described thus: APR_HepG2_NuclearSize_72hr: Apredica 72-hour HepG2 Assay for Nuclear Size (AID 2282925). Particulars: high-content imaging, actives raise or lower the signal. In outline: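 Compounds (0.39–200 uM, final DMSO 0.5%) were applied to HepG2 for 72 hr. Cells were then formaldehyde-fixed, permeabilized and labelled with Hoechst 33342. Nuclear diameter was quantified from six images per well.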

A short description of assay [2]: ATG_CRE_CIS: Attagene CIS-FACTORIAL HepG2 Assay for human cAMP Responsive Element (CRE) binding protein 3 (AID 2282926). The following applies: HepG2 CRE cis-reporter, Attagene multiplexed mRNA; actives raise or lower the signal. In outline:
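Capillary electrophoresis of 6-FAM-labelled, HpaI-digested PCR products quantified reporter transcripts. These came from HepG2 transiently transfected with cis-element reporters and exposed to test chemicals for 24 hours, with DMSO defining baseline activity.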

Assay [3] concerns the target CCAAT/enhancer-binding protein beta (Homo sapiens) (UniProt P17676). The assay is described as follows: ATG_C_EBP_CIS: Attagene CIS-FACTORIAL HepG2 Assay for human CCAAT/Enhancer Binding Protein (C/EBP) beta (AID 2282927). Particulars: HepG2 Attagene cis-factorial transcription factor reporter; actives raise or lower the signal. The procedure, abridged:
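Chemical-treated HepG2 cells (24 h) bearing cis-regulated reporter constructs were processed for total RNA, then reverse transcription, PCR amplification, fluorescent primer extension and fragment analysis; gain- and loss-of-signal were fitted against DMSO.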

A short description of assay [4]: ATG_CMV_CIS: Attagene CIS-FACTORIAL HepG2 Assay for human CMV (Internal Marker) (AID 2282928).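 Further: endpoint acts as a background internal control marker rather than a target.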 Particulars: HepG2 CMV promoter reporter, transcription factor profiling; actives raise or lower the signal. The procedure, abridged: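 Readout: fluorescent reporter cDNA fragments separated by capillary electrophoresis after RT-PCR and HpaI cut. Cells: HepG2 carrying transfected cis-promoter reporter constructs, dosed 24 h. Endpoint serves as background internal-marker control, fit bidirectionally versus DMSO.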

Assay [5] in a line: ATG_DR4_LXR_CIS: Attagene CIS-FACTORIAL HepG2 Assay for human Liver X Receptor (LXR), DR4 submotif (AID 2282929). Particulars: HepG2 Attagene DR4 cis-reporter, mRNA transcription; actives raise or lower the signal. In outline: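 HepG2, transient MRTU transfection, cis-element (DR4) promoter; 24 h compound exposure; total RNA → oligo(dT) RT → PCR → 6-FAM primer extension → HpaI cut → CE. Gain/loss vs DMSO, bidirectional fit.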

Assay [6] concerns the target Aryl hydrocarbon receptor (Homo sapiens) (UniProt P35869). The experiment in a line: ATG_Ahr_CIS: Attagene CIS-FACTORIAL HepG2 Assay for human Aryl Hydrocarbon Receptor (Ahr) (AID 2282930). Particulars: HepG2 AhR cis-factorial reporter transcription; actives raise or lower the signal. In outline:
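Following 24 h of chemical dosing, transfected HepG2 liver cells with cis-driven reporter units were lysed for RNA; reporter mRNA was quantified via RT-PCR and capillary electrophoresis, and responses fitted bidirectionally from DMSO.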

Assay [7] in a line: ATG_AP_2_CIS: Attagene CIS-FACTORIAL HepG2 Assay for human Activator Protein 2 (AP-2) (AID 2282932). Particulars: HepG2 AP-2 cis-reporter, Attagene transcription factor profiling; actives raise or lower the signal. In outline: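 Assay in transfected HepG2 with promoter-regulated reporters, 24 h incubation after dosing. Signal is reporter mRNA fluorescence (RT-PCR, capillary electrophoresis), analysed for both increases and decreases relative to DMSO controls.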

Assay [8] can be described thus: ATG_BRE_CIS: Attagene CIS-FACTORIAL HepG2 Assay for human Bone Morphogenetic Protein (BMP) Response Element (BRE) (AID 2282933). The following applies: HepG2 BMP response element reporter, Attagene transcription factor profiling; actives raise or lower the signal. In outline: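 Endogenous transcription factor activity read in transiently transfected HepG2 cells after 24 h chemical exposure. Bidirectional curve fitting against DMSO; readout is reporter transcript level by RT-PCR with capillary electrophoresis of labelled products.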

For assay [9], the target named is Transcription factor E2F1 (Homo sapiens) (UniProt Q01094). The assay is described as follows: ATG_E2F_CIS: Attagene CIS-FACTORIAL HepG2 Assay for human E2F Transcription Factor 1 (AID 2282935). The following applies: HepG2 Attagene cis-reporter, E2F reporter RNA transcripts; actives raise or lower the signal. In outline:
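In this cis-factorial format, endogenous factor activity drives transfected reporters in HepG2; transcripts collected at 24 h are quantified by fluorescence after RT-PCR and capillary separation.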

Assay [10] in a line: ATG_E_Box_CIS: Attagene CIS-FACTORIAL HepG2 Assay for human Enhancer Box (E-box) (AID 2282936). The following applies: HepG2 E-box cis-reporter transcription, actives raise or lower the signal. The procedure, abridged: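 Measured 24 h post-dosing in HepG2 cells transfected with multiple cis-regulated reporter units, signal being reporter mRNA induction detected by fluorescent RT-PCR with capillary electrophoresis; gain or loss fitted against DMSO.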

Assay [11] in a line: ATG_M_61_CIS: Attagene CIS-FACTORIAL HepG2 Assay for M61 Transcription Factor (Internal Marker) (AID 2282937). Particulars: HepG2 Attagene CIS-FACTORIAL M61 internal marker reporter; actives raise or lower the signal. In outline:
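Human liver HepG2, transient MRTU transfection (cis promoter elements), 24 h compound. Total RNA → oligo(dT) RT → PCR → FAM label → HpaI → CE. Internal background marker; bidirectional fitting, DMSO = baseline.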

Assay [12] in a line: ATG_EGR_CIS: Attagene CIS-FACTORIAL HepG2 Assay for human Early Growth Response 1 (EGR1) (AID 2282938). The following applies: HepG2 Attagene CIS-FACTORIAL EGR reporter mRNA; actives raise or lower the signal. In outline:
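Transient transfection of human HepG2 with multiple cis-regulated reporter units, chemical exposure 24 h, total RNA isolated. Reverse transcription, PCR, fluorescent labelling and capillary electrophoresis quantify reporter transcripts; activity fitted bidirectionally against DMSO.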

Assay [13] can be described thus: ATG_M_19_CIS: Attagene CIS-FACTORIAL HepG2 Assay for M19 Transcription Factor (Internal Marker) (AID 2282939). Particulars: HepG2 Attagene CIS-FACTORIAL M19 internal marker reporter; actives raise or lower the signal. The procedure, abridged:
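Internal marker readout, fitted in both directions against DMSO, from HepG2 cells carrying transfected cis-element reporter constructs; RT-PCR and capillary electrophoresis of reporter mRNA after 24 h exposure.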

The nature of assay [14]: ATG_ERE_CIS: Attagene CIS-FACTORIAL HepG2 Assay for Estrogen Response Element (ERE) (AID 2282940). The following applies: HepG2 ERE cis-reporter, Attagene RNA transcript; actives raise or lower the signal. The procedure, abridged:
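After 24 h compound treatment, RNA from transfected HepG2 cells was reverse-transcribed, reporter cDNA PCR-amplified, FAM-labelled, HpaI-cut and resolved by capillary electrophoresis. ERE-driven cis reporter transcripts reflect endogenous factors; gain or loss scored against DMSO.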

Assay [15] in a line: ATG_Ets_CIS: Attagene CIS-FACTORIAL HepG2 Assay for human Erythroblast Transformation Specific (ETS) (AID 2282941). The following applies: HepG2 ETS cis-reporter transcription, actives raise or lower the signal. In outline:
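RT-PCR/capillary electrophoresis fluorescence read-out of reporter mRNA; HepG2 transient multi-reporter transfection; 24 h compound exposure; gain or loss of signal fitted bidirectionally relative to DMSO.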

The target of assay [16] is Hepatocyte nuclear factor 3-beta (Homo sapiens) (UniProt Q9Y261). The experiment in a line: ATG_FoxA2_CIS: Attagene CIS-FACTORIAL HepG2 Assay for human Forkhead box A2 (FOXA2) (AID 2282942). The following applies: HepG2 cis-reporter transcription factor activity, 24 h; actives raise or lower the signal. The procedure, abridged: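 Transient MRTU transfection of HepG2 liver cells; 24 h treatment; total RNA → oligo(dT) RT → PCR → FAM primer extension → HpaI cut → CE. Bidirectional fit vs DMSO.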
Chain of Hepatocyte nuclear factor 3-beta (Homo sapiens) (Q9Y261 whole entry, looked up): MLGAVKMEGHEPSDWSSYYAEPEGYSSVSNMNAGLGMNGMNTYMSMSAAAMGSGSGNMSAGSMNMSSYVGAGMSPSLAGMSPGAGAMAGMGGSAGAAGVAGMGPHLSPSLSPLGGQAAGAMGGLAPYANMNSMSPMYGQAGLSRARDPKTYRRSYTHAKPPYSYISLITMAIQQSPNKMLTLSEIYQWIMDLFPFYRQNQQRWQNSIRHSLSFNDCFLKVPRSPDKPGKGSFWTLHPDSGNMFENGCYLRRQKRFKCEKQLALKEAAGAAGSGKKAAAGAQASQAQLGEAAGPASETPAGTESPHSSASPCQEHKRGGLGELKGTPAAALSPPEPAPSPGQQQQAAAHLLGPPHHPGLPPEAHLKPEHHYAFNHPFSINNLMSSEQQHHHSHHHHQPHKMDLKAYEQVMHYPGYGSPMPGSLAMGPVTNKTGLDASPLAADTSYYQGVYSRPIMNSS

Assay [17] can be described thus: ATG_FoxO_CIS: Attagene CIS-FACTORIAL HepG2 Assay for human Forkhead box O (FoxO) (AID 2282943). Particulars: HepG2 Attagene cis-reporter, FoxO element, mRNA; actives raise or lower the signal. The procedure, abridged: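 24 h chemical exposure, HepG2 with transient cis-MRTU transfection. RNA extraction, oligo(dT) RT, reporter-specific PCR, primer-extension labelling, HpaI digestion, CE fragment analysis; bidirectional fit, DMSO baseline.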

Assay [18] is described as follows: ATG_GATA_CIS: Attagene CIS-FACTORIAL HepG2 Assay for human GATA Binding Protein (AID 2282944). The following applies: HepG2 GATA cis-element reporter, Attagene multiplex mRNA; actives raise or lower the signal. The procedure, abridged:
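Reporter transcripts from a GATA cis-regulated unit, among multiplexed reporters in transfected HepG2 cells, were measured by RT-PCR with capillary electrophoresis after 24 h dosing. Induction or loss scored relative to DMSO.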

In assay [19] the target is Retinoic acid receptor alpha (Homo sapiens) (UniProt P10276). The experiment in a line: ATG_DR5_RAR_CIS: Attagene CIS-FACTORIAL HepG2 Assay for human Retinoic Acid Receptor Alpha (RARE), DR5 submotif (AID 2282934).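 On AC50: reporter responds to endogenous RAR alpha beta and gamma in HepG2 not RARA alone.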 Particulars: HepG2 Attagene cis-factorial RARE DR5 reporter, mRNA; actives raise or lower the signal. In outline:
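Transfected HepG2 reporter cells are exposed to chemicals for 24 h. Then RNA is extracted and the DR5 element reporter transcript is measured by RT-PCR and capillary electrophoresis, with bidirectional curve fitting relative to DMSO.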

Assay [20] can be described thus: ATG_AP_1_CIS: Attagene CIS-FACTORIAL HepG2 Assay for human Activator Protein 1 (AP-1) (AID 2282931). Particulars: HepG2 Attagene cis-factorial AP-1 reporter mRNA; actives raise or lower the signal. In outline: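 Transient MRTU transfection of HepG2 → 24 h chemical treatment → RNA isolation, RT-PCR, 6-FAM labelling, HpaI digest → capillary electrophoresis. Fit: bidirectional, DMSO negative control.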

Calls of active or inactive are those of the source. How the source made its calls: active means hit-call score of the fitted dose curve at least 0.9, where 1 is the maximum; inactive means score below 0.9.

Chain of CCAAT/enhancer-binding protein beta (Homo sapiens) (P17676 whole entry, looked up, the tested form may be a part): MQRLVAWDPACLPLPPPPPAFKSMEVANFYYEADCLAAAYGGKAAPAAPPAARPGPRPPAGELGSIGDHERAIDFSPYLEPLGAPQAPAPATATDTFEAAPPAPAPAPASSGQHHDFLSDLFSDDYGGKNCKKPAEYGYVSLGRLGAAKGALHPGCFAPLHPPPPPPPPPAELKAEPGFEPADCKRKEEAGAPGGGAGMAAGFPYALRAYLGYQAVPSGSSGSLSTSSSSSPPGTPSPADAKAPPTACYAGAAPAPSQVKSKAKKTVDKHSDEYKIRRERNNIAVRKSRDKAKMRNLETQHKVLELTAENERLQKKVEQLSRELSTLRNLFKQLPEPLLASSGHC
Chain of Transcription factor E2F1 (Homo sapiens) (Q01094 whole entry, looked up): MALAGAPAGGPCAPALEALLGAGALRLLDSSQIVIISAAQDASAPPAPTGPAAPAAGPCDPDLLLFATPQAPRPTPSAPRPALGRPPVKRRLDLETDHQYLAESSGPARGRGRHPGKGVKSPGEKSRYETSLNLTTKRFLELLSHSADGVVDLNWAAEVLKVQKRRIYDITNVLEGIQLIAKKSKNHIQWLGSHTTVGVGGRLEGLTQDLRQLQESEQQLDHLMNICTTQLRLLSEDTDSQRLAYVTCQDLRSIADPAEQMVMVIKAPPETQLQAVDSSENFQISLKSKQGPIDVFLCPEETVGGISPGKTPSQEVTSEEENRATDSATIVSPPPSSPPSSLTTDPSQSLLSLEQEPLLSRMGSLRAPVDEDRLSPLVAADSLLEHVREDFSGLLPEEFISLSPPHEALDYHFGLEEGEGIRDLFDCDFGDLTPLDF
Chain of Aryl hydrocarbon receptor (Homo sapiens) (P35869 whole entry, looked up): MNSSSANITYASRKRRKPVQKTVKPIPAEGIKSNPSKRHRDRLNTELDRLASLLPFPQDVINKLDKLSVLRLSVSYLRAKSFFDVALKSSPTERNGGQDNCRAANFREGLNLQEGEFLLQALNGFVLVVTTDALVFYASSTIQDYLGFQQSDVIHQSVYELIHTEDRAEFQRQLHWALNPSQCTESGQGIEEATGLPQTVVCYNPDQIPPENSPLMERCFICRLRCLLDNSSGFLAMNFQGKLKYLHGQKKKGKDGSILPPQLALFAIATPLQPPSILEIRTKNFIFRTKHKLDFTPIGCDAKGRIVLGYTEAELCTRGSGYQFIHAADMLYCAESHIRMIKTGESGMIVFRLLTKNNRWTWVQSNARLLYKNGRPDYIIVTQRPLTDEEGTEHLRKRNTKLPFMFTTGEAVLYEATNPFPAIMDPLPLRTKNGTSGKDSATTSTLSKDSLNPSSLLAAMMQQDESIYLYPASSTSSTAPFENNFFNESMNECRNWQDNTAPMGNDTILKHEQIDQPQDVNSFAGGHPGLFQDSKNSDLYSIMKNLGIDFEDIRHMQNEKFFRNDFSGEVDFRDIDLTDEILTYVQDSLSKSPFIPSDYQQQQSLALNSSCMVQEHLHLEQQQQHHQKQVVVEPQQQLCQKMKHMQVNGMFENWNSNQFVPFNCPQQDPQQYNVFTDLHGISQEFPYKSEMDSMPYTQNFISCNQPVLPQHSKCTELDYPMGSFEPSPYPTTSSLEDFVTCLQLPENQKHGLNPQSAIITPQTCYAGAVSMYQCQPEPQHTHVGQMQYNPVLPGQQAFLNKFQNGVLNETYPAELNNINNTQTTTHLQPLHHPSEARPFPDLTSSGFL
Chain of Retinoic acid receptor alpha (Homo sapiens) (P10276 whole entry, looked up): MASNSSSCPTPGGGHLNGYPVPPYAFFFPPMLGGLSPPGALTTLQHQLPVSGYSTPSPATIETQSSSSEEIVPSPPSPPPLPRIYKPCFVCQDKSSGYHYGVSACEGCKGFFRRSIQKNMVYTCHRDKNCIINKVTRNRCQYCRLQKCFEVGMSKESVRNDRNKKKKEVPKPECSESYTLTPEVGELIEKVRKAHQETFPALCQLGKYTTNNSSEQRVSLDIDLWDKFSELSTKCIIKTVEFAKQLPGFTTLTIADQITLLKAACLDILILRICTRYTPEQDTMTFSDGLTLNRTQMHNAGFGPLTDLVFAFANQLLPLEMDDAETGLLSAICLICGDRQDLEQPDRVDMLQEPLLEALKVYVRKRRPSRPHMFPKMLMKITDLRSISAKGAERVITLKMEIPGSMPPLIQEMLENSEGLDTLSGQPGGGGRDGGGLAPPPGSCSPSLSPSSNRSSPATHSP

For the compound `C=CC1(C)OC(=O)N(c2cc(Cl)cc(Cl)c2)C1=O` (configuration not stated), the outcome in [1], in [2], in [3], in assay [4], in [5] and in assay [6] was inactive. For the same compound, the outcome in [7], in assay [8], in assay [9], in assay [10], in [11] and in assay [12] was inactive. In addition, the call in [13], in assay [14], in assay [15], in assay [16], in [17] and in [18] was inactive.

On to `CCON=C(CC)C1=C(O)CC(c2c(C)cc(C)cc2C)CC1=O` (configuration not stated), for which the result in [1], in assay [2], in assay [3], in [4], in assay [5] and in assay [6] was inactive. Also, the compound was classed as inactive in assay [7], in assay [8], in [19], in assay [9], in assay [10] and in [11]. Further, the outcome in assay [12], in [13], in [14], in assay [15], in [16] and in [18] was inactive.

Regarding `CCOC(=O)C(Cl)Cc1cc(-n2nc(C)n(C(F)F)c2=O)c(F)cc1Cl` (configuration not stated), the compound was classed as inactive in assay [1], in assay [2], in [3], in assay [4], in [5] and in assay [6]. Besides, the result in assay [20], in assay [7], in assay [8], in assay [19], in assay [9] and in assay [10] was inactive. Besides, the compound was classed as inactive in [11], in assay [12], in assay [13], in [15], in assay [16] and in assay [18]. For the same compound, the AC50 in [14] is 50000 nM (active).

Consider `CCc1nn(C)c(C(=O)NCc2ccc(C(C)(C)C)cc2)c1Cl`, for which the result in assay [1], in [5], in assay [6], in [7], in [9] and in [10] was inactive. The compound was called inactive in [11], in assay [12], in [13], in assay [14], in assay [15] and in assay [16]. Also, the outcome in [18] was inactive. Further, the AC50 is 378 nM (active) in [2]; 1190 nM (active) in assay [3]; 171 nM (active) in assay [4]; 578 nM (active) in [8]; 425 nM (active) in [19].

As for `CC(C)(C)c1ccc(CSc2cnn(C(C)(C)C)c(=O)c2Cl)cc1`, the result in assay [1], in [4], in assay [6], in [7], in assay [9] and in [10] was inactive. Also, the call in [11], in assay [13], in [15], in [16], in assay [17] and in [18] was inactive. Besides, the AC50 in assay [2] was 188 nM (active); in [3], 12.9 nM (active); in assay [5] it was 50000 nM (active); in assay [8], 103 nM (active); in assay [19] it was 583 nM (active); in [12], 128 nM (active). Also, the AC50 in assay [14] was 5230 nM (active).
